Reference: PubChem BioAssay (NCATS)
Where “and” joins values, the source holds several entries; their conditions need not be identical. Identical values can stand only once. Records with an inconclusive call do not appear. Where a call stands in place of a potency, no number is given. Calls of active or inactive are those of the source. Calls come from the whole dose curve; as a rule, active = well fitted cell-killing curve with a large enough effect; inconclusive = small, poorly fitted or top-dose-only effect, or effect the other way; inactive = no such curve, though single readings can be large or run the other way.

Assay: Viability qHTS for spleen associated tyrosine kinase inhibitor (SYKi) drug resistant MV4-11 cells (AID 1963824); note: nearly all actives have a fitted effect of over 35% in size
Conditions: SYKi-resistant MV4-11 viability, CellTiter-Glo, 72 h; series mostly up to 45 µM
Excerpt: Department of Medicine, Hematology/Oncology
University Hospital Frankfurt, Germany.
Trials have shown promising clinical activity of the selective SYK inhibitor entospletinib in patients with high expressing HOXA9/MEIS1 acute leukemias. As the development of resistance mechanisms is a common problem in the use of targeted drugs, we performed a chemical library screen to identify drug sensitivities in SYK inhibitor resistant AML cells. […] Glucocorticoids are potent immunosuppressants which work in part by inhibiting the transcription of cytokine genes.
Described herein is a viability screen to look for activity in the SYK inhibitor drug resistant cell line against four NCATS compound libraries (MIPE 5.0, NPC, NPACT, and Kinase) totaling 11372 compounds. Active hits were reacquired for confirmation and further secondary assay testing.
SEQUENCE No. (e.g., 1, 2, 3, etc.); […] (e.g., Cells, Incubation, Reagent, etc.); VALUE; DESCRIPTION.
1; Media; 2uL; white, solid-bottom Corning assay plate.
2; Compounds; 23nL; Echo acoustic dispenser.
3; Cell; 5uL; 500 cells per well.
4: Incubation; 72hr; 37 C, 5% CO2, 95% humidity.
5; Reagent; 3uL; CellTiter-Glo reagent (Promega).
6; Incubation; 10min; room temperature.
7; Detection; Luminescence; ViewLux plate reader (PerkinElmer).
NOTES (numbers refer to Sequence numbers above
1. Quantitative high-throughput screening (qHTS) of small molecule compounds was conducted on drug resistant SYKi MV4-11 cell line.
2. Twenty-three nanoliter of small molecule compounds were added to each assay plates using the Echo acoustic dispenser (Beckman Coulter).
3. Cells were seeded into the assay plates at a final density of 500 cells in 5uL of media per well using the Multidrop Combi dispenser.
4. Plates were covered with stainless steel gasketed lids and incubated for 72 hours at standard cell culture conditions.
5. Viability was assessed by adding 3uL of CellTiter-Glo detection reagent (Promega).
6. Plates were covered with gasket lids and incubated for 10 minutes at room temperature.
7. Luminescence was measured on a ViewLux plate reader (PerkinElmer).
Potency is the fitted concentration of half-maximal effect.

Structure (SMILES)	Potency	viability, % of control
COc1ccc(NS(=O)(=O)c2ccc(N)cc2)nn1	inactive	
c1ccc2c(-c3cnn4cc(-c5ccc(OCCN6CCOCC6)cc5)cnc34)ccnc2c1	1.44 µM (active)	
CC1(C)CC[C@]2(C(=O)O[C@@H]3O[C@H](CO[C@@H]4O[C@H](CO)[C@@H](O)[C@H](O)[C@H]4O[C@@H]4O[C@H](CO)[C@@H](O)[C@H](O)[C@H]4O)[C@@H](O)[C@H](O[C@@H]4O[C@H](CO)[C@@H](O)[C@H](O)[C@H]4O)[C@H]3O)CC[C@]3(C)C(=CCC4[C@@]5(C)CC[C@@H](O)[C@@](C)(C(=O)O[C@@H]6O[C@H](CO)[C@@H](O)[C@H](O)[C@H]6O)C5CC[C@]43C)[C@@H]2C1 (stereo not given in full)		80.3% [at 9.25 µM] (inactive)
COC(=O)C1=CO[C@@H](O[C@@H]2O[C@H](CO)[C@@H](O)[C@H](O)[C@H]2O)C2C1C(=O)C[C@H]2C (stereo not given in full)	inactive	
CC(=O)O[C@H]1C[C@@]2(C)[C@@H](C[C@@H](O)[C@H]3[C@@]4(C)CC[C@@H](O)[C@@H](C)[C@@H]4CC[C@@]32C)/C1=C(\CCC=C(C)C)C(=O)O	inactive	
COC(=O)c1ccc(NC(C)=O)cc1OC	inactive	
CNC(=O)c1cc(Oc2ccc(NC(=O)c3cccc(C(F)(F)F)c3)cc2)ccn1	11.6 µM (active)	
CC(=O)Oc1cccc(C)c1	inactive	
CCn1c(=O)c(-c2ccc(Cl)cc2Cl)cc2cnc(Nc3ccc(N4CCNCC4)c(F)c3)nc21	231 nM (active) and 186 nM (active)	
O=C(Nc1cc(-c2ccccc2)nn1-c1ccccc1)c1ccc([N+](=O)[O-])cc1	18.4 µM (active)	
O=c1[nH]c(=O)n(C2CCCO2)cc1F (stereo not given)	18.6 µM (active)	
Cc1onc(-c2c(Cl)cccc2Cl)c1C(=O)N[C@@H]1C(=O)N2[C@@H]1SC(C)(C)[C@@H]2C(=O)O	inactive	
O=C(O)CP(=O)(O)O	inactive	
C/C(=C\c1csc(C)n1)[C@@H]1C[C@@H]2O[C@]2(C)CCC[C@H](C)[C@H](O)[C@@H](C)C(=O)C(C)(C)[C@@H](O)CC(=O)N1	0.0132 µM (active)	
CC(C)=CCC/C(C)=C/CO	inactive	
CC(=O)OCCN1C(=O)c2c(C)nc3ccc(S(=O)(=O)N4CCOCC4)cc3c2C1=O	inactive	
CC1OC2OC(=O)C3(C)CC4C5(CO5)C5=CC(=O)OC(C)(C)C5=CC(=O)C4(C)C(C1=O)C23 (stereo not given)	5.02 µM (active)	
O=C(Cn1c2ccccc2c2nc3n(c(=O)c21)CCS3)N1CCCC1	inactive	
O=C1OC(COc2ccccc2[N+](=O)[O-])CC1Cc1ccccc1 (stereo not given)	13.2 µM (active)	
C=C1CCC[C@]2(C)CC[C@@H](C(=C)C(=O)O)[C@H](O)[C@@H]12	inactive	

Structure (SMILES)	Potency	viability, % of control
COC(=O)c1c(C)cc(OC(=O)c2c(C)cc(OC)cc2OC)cc1O[C@@H]1O[C@H](CO)[C@@H](O)[C@H](O)[C@H]1O	inactive	
CC1(CO)CC(O)[C@]2(C(=O)O)CCC34CC3(C=CC3[C@]5(C)C(CC[C@]34C)C(C)(CO)[C@@H](O)[C@H](O)[C@@H]5O)C2C1 (stereo not given in full)	11.2 µM (active)	
CO/N=C(/C(=O)N[C@@H]1C(=O)N2C(C(=O)OCOC(=O)C(C)(C)C)=C(C)CS[C@H]12)c1csc(N)n1	23.7 µM (active)	
C/C=C(/COC(=O)/C(C)=C/C)C(=O)OC/C=C/c1ccc(OC)cc1	12.8 µM (active)	
Cc1ccc(Cc2c(C)nc3nc(SCC(=O)NCCN4CCNCC4)nn3c2C)cc1	inactive	
COc1cc2ncnc(Nc3ccc(O)cc3)c2cc1OC	7.31 µM (active)	
COc1cc(/C=C2\CCCN([C@@H](C)c3ccc(F)cc3)C2=O)ccc1-n1cnc(C)c1	5.17 µM (active)	
Oc1ccccc1	inactive	
CNC(=O)c1ccc(-c2cnc3ncc(Cc4ccc5ncccc5c4)n3n2)cc1F	2.06 µM (active)	
CN1CCC(COc2cnc(-c3cccc(Cn4nc(-c5cccc(C#N)c5)ccc4=O)c3)nc2)CC1	7.42 µM (active) and 13 µM (active)	
COc1ccc(C(=O)CC(=O)O)c2c1C=CC(C)(C)O2	inactive	
CC(C)(O)C1CCC2(C)C3C(O)C4C(C13)C42CO (stereo not given)	inactive	
Cc1cccn2c(=O)c(-c3nnn[nH]3)cnc12	inactive	
COc1cc2c(cc1-c1c(C)noc1C)ncc1[nH]c(=O)n(C(C)c3ccccn3)c12 (stereo not given)	0.366 µM (active)	
CN(C)CCCCC(=O)Nc1ccc(NC(=S)NC(=O)c2ccc(C(C)(C)C)cc2)cc1	1.46 µM (active)	
O=S(=O)(NC1CCNCC1)c1cc(S(=O)(=O)c2ccccc2)ccc1C(F)(F)F	inactive	
O=C(NCc1ccc(S(=O)(=O)c2cccc(C(F)(F)F)c2)cc1)c1cnc2[nH]ncc2c1	0.0105 µM (active)	
CC1(C)CC[C@]2(C(=O)O[C@@H]3O[C@H](CO[C@@H]4O[C@H](CO)[C@@H](O)[C@H](O)[C@H]4O[C@@H]4O[C@H](CO)[C@H](O)[C@H](O)[C@H]4O)[C@@H](O)[C@H](O[C@@H]4O[C@H](CO)[C@@H](O)[C@H](O)[C@H]4O)[C@H]3O)CC[C@]3(C)C(=CCC4[C@@]5(C)CC[C@H](O[C@@H]6OC[C@@H](O)[C@H](O)[C@H]6O)[C@@](C)(C(=O)O)C5CC[C@]43C)[C@@H]2C1 (stereo not given in full)		74.7% [at 9.25 µM] (inactive)
Cc1ccc(S(=O)(=O)OCC(=O)Nc2ccc(C(=O)O)c(O)c2)cc1	inactive	
COc1cc(CO)cc(OC)c1O[C@@H]1O[C@H](CO)[C@@H](O)[C@H](O)[C@H]1O	inactive	
